Screening data: PubChem, several laboratories
A selection: hits, their analogues and other compounds. The true share with any hit is near 2.8%.
SENP8 block-1 = SENP8 (human) protease inhibition. recombinant SENP8, Nedd8 substrate fluorescence. inhibition, % at 20 µM. Q96LD8. actives 0.64% (n = 360,000). AID 602440; in the data active means inhibition mostly above about 40%, no sharp cut-off; inactive means mostly below about 27%
Target sequence (Q96LD8 whole entry, looked up): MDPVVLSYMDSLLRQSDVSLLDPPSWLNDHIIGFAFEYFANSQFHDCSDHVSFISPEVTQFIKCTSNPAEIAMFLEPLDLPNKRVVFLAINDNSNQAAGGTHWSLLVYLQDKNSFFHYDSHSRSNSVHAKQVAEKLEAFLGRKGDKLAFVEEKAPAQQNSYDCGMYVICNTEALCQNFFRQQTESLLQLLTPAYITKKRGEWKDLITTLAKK
SENP7 inh = SENP7 protease inhibition. recombinant SENP7, Z-RLRGG-aminoluciferin luminescence, 40 min. inhibition, % at 5 µM. actives 1.5% (n = 330,000);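 active means inhibition above about 50% at the single test dose, limit read from the data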;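 further: plate controls were DMSO with enzyme for no effect and no enzyme buffer wells for full effect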
Target sequence (Q9BQF6 706-1050 limits assumed): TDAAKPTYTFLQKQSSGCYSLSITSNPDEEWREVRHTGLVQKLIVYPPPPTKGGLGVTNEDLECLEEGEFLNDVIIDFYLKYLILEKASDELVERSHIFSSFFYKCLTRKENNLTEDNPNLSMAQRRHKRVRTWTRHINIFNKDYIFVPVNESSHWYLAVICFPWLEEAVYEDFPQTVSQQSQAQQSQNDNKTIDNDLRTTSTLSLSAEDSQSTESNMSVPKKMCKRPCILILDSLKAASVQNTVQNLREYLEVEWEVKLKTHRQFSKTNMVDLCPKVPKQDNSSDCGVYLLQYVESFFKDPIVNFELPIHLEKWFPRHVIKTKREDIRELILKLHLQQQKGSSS
HSP90 refold inh = blocks HSP90-mediated luciferase refolding in reticulocyte lysate. Rabbit reticulocyte lysate, luciferase refolding luminescence, 3 h. inhibition, % at 5.6 µM. actives 0.91% (n = 290,000). AID 1789;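 active means inhibition above the screen-wide mean plus 3 SD, computed separately per campaign, cut at about 16% in these data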;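 further: 0% = DMSO wells and 100% = 60 µM geldanamycin wells; inhibitors lower the luminescence because luciferase stays unfolded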
SENP6 block = blocks the human protease SENP6; Recombinant SENP6 catalytic domain, aminoluciferin luminescence; inhibition, % at 10 µM; actives 1.8% (n = 330,000); AID 2599;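 active means inhibition above about 50% at the single tested dose, limit read from the data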;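 further: plate controls were DMSO wells with enzyme for no effect and DMSO wells lacking enzyme for full effect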
SENP8 block-2 = SENP8 protease inhibition; purified SENP8, Z-RLRGG-aminoluciferin cleavage, luminescence; actives 1.2% (n = 330,000); inhibition, % at 10 µM; Q96LD8; in the data active means inhibition above about 50%
Platelet DG rel = platelet dense granule release activity; actives 0.22% (n = 300,000); human platelet-rich plasma, SFLLRN dense granule ATP release, luminescence; inhibition, %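 (compounds screened at 7.5 µM in platelet-rich plasma)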;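 active means mean replicate score, as percent of positive control, at or above 50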
SENP8 conf = confirmation of human SENP8 protease inhibitors. inhibition, % at 12.5 µM. actives 40% (n = 6,200). Recombinant SENP8, Z-RLRGG-aminoluciferin luminescence, 60 min. AID 488912. shares compounds with SENP7 inh;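 active means mean inhibition across replicates above about 50%, limit read from the data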
SENP6 conf = human SENP6 inhibition, confirmed. shares compounds with SENP7 inh. recombinant SENP6, Z-RLRGG-aminoluciferin luminescence. inhibition, % at 12.5 µM. actives 58% (n = 6,200). AID 488915
SENP7 confirm = human SENP7 inhibition, confirmed; recombinant SENP7, Z-RLRGG-aminoluciferin luminescence, 40 min; shares compounds with SENP7 inh; inhibition, % at 12.5 µM; actives 69% (n = 6,200)
Casp3 SENP sel = selectivity test for SENP inhibitors: human caspase-3 inhibition; actives 60% (n = 6,200); inhibition, % at 12.5 µM; AID 488918; purified caspase-3, Z-DEVD-aminoluciferin luminescence, 60 min; shares compounds with SENP7 inh;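 active means mean inhibition above about 50%, limit read from the data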;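 further: plate controls were enzyme with DMSO for no effect and wells without caspase-3 for full effect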
SENP luc ctr = counter-screen for SENP inhibitors: luminescence interference. Pre-incubated SENP8/Z-RLRGG-aminoluciferin, luciferase luminescence interference. shares compounds with SENP7 inh. actives 39% (n = 6,200). AID 488919. inhibition, % at 12.5 µM;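 active means mean inhibition above about 50% when retested at one dose, limit read from the data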;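 further: plate controls were DMSO wells with completed reaction for no effect and substrate without enzyme for full effect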
An asterisk follows results filed as active; i = inactive; . = no result given.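 How the source made its calls, unless noted: active means mean inhibition above about 50% in the one-dose retest (limit read from the data); inactive means the rest.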

SMILES | SENP8 block-1 | SENP7 inh | HSP90 refold inh | SENP6 block | SENP8 block-2 | Platelet DG rel | SENP8 conf | SENP6 conf | SENP7 confirm | Casp3 SENP sel | SENP luc ctr
CCc1ccc(NC(=O)COC(=O)c2nc3nc(C)cc(C)n3n2)cc1 | 3 | -13 | . | 3 | -7 | . | . | . | . | . | .
COc1cc(SC)ccc1C(=O)Nc1ccc2c(c1)CCC2 | 6 | 73* | 4 | 69* | 67* | 5 | 13 | 75* | 90* | 54* | 7
Fc1cccc(-c2cc3nc4c(c(NCc5ccco5)n3n2)CCCC4)c1 | -281 | 1 | -2 | 85* | 70* | 15 | 0 | 14 | 19 | 31 | 46
CC(=O)OCCNc1cc(SC(C)C)c2nonc2c1[N+](=O)[O-] | 25 | 13 | 0 | 56* | 10 | . | 8 | 5 | 10 | 6 | 1
Cn1c(SCc2ccccc2F)nc2cccnc21 | 10 | 48 | -1 | 60* | 25 | 1 | 54* | 51* | 81* | 64* | 57*
O=C(/C=C/c1ccc2c(c1)OCO2)c1ccccn1 | 0 | 71* | 4 | 75* | 73* | 46 | 92* | 89* | 95* | 69* | 68*
O=C(COc1ccccc1)Nc1ccc(Cl)cn1 | 8 | 6 | 1 | 0 | -13 | -1 | . | . | . | . | .
N#C/C(=C\c1ccc(-c2ccc(C(=O)O)cc2)o1)C(=O)Nc1ccc(F)cc1 | -231 | . | -3 | . | . | -3 | . | . | . | . | .
Cc1cc(NC(=O)c2ccccc2)sc1C | 0 | 94* | 10 | 94* | 90* | 30 | 1 | 96* | 103* | 96* | 95*
O=C(Nc1ccc(Br)cc1)c1ccc2c(c1)OCO2 | -1 | 52* | 1 | 34 | 6 | 2 | 12 | 19 | 70* | 47 | 2
Cc1nc(N=Nc2ccc(O)cc2)n[nH]1 | 21 | 58* | 7 | 75* | 45 | 37 | 58* | 53* | 86* | 87* | 63*
Cc1occc1C(=O)Nc1cccc(/C=C/C(=O)O)c1 | 20 | 11 | -2 | 29 | -4 | 16 | . | . | . | . | .
CC(=O)Nc1nc(COc2ccccc2)cs1 | 10 | 2 | -2 | -5 | -3 | 5 | . | . | . | . | .
Cc1ccc(O)c(CNc2cccc3cccnc23)c1 | -8 | 65* | 1 | -4 | 84* | 3 | -2 | 21 | 16 | 5 | 4
COCCn1c(SCC(=O)NCC2CCCO2)nc2c([nH]c3ccccc32)c1=O (stereo unspecified) | -42 | -5 | -4 | -2 | 0 | 38 | . | . | . | . | .
O=Cc1ccccc1OCc1ccc2c(c1)OCO2 | 13 | 92* | -3 | 97* | 91* | 30 | 96* | 97* | 101* | 95* | 90*
COc1ccc(-c2cn3nc(SCC(=O)NC4CCCCC4)ccc3n2)cc1 | -382 | 61* | 0 | 18 | 14 | -4 | -14 | -9 | 18 | 20 | 7
Cc1occc1C(=O)NNC(=O)c1ccccc1[N+](=O)[O-] | 4 | 7 | 2 | -25 | -8 | 5 | . | . | . | . | .
Cc1ccc(SCC(=O)N(C)CC(=O)Nc2cccc(F)c2)c(C)c1 | 14 | -14 | . | -6 | -6 | -10 | . | . | . | . | .
O=C1/C(=C/Nc2cccc([N+](=O)[O-])c2)CCc2ccccc21 | -126 | 29 | 5 | 19 | 61* | -6 | 2 | 81* | 92* | 60* | 24
COc1ccc(NC(=O)c2cc(-c3cc(Cl)ccc3OC)n[nH]2)cc1OC | 22 | . | . | . | . | . | . | . | . | . | .
Clc1ccc(/C=N/NC(=Nc2ccccc2)c2ccccn2)c(Cl)c1 | 30 | -5 | -4 | -18 | -13 | 13 | . | . | . | . | .
CC(=O)n1c2ccccc2c2nc3ccccc3nc21 | -429 | -12 | -1 | -6 | -8 | 1 | . | . | . | . | .
COc1ccc(S(=O)(=O)N(CC(=O)NCc2ccncc2)c2cc(C)cc(C)c2)cc1OC | 4 | 5 | 1 | 2 | 4 | -4 | . | . | . | . | .
O=C(Nc1ccc(F)cc1F)c1ccc2c(=O)n3c(nc2c1)CCC3 | 9 | 61* | . | 64* | 26 | . | 47 | 52* | 80* | 86* | 40
SMILES | SENP8 block-1 | SENP7 inh | HSP90 refold inh | SENP6 block | SENP8 block-2 | Platelet DG rel | SENP8 conf | SENP6 conf | SENP7 confirm | Casp3 SENP sel | SENP luc ctr
O=C(COC(=O)c1ccc(Br)o1)NCc1ccc2c(c1)OCO2 | 8 | -3 | . | 2 | -6 | . | . | . | . | . | .
CNc1ccc(-c2cccc([N+](=O)[O-])c2)cn1 | -9 | . | . | . | . | . | . | . | . | . | .
COc1ccc2oc(C(=O)Nc3nc4ccccc4[nH]3)c(C)c2c1 | -305 | 93* | 5 | 78* | 58* | 17 | 26 | 29 | 95* | 84* | 58*
CC(C)C(NC(=O)c1ccccc1)c1nnc(SCC(=O)NC2CCCC2)n1C (stereo unspecified) | 14 | -2 | 2 | 14 | -9 | 7 | . | . | . | . | .
CN(C)/C=C1\C(=O)N(c2ccc([N+](=O)[O-])cc2)N=C1c1ccccc1 | 62* | 97* | -4 | 98* | 95* | 4 | 98* | 99* | 103* | 95* | 97*
CN1CCN(C2=C(NS(=O)(=O)c3cccs3)C(=O)c3ccccc3C2=O)CC1 | 30 | 7 | 0 | 17 | 9 | 8 | . | . | . | . | .
CN(C)c1ccc(/C=N/NC(=O)C(=O)N2CCCCCC2)cc1 | -67 | 8 | 3 | -12 | 86* | -15 | 4 | 9 | 14 | 3 | 5
O=c1[nH][nH]c2c1[C@H](c1ccc(F)cc1)O[C@H](CCC(F)(F)F)C2 | 19 | . | . | . | . | . | . | . | . | . | .
CCCCOc1ccc(C(=O)NCC(=O)N2CCN(C/C=C/c3ccccc3)CC2)cc1 | 24 | . | . | . | . | . | . | . | . | . | .
Cc1cc(C(=O)N/N=C/C(Cl)=C/c2ccccc2)c(C)o1 | 21 | 53* | -3 | 49 | 28 | 26 | 36 | 36 | 75* | 42 | 40
COc1cccc(C=Nc2cc(C)cc(C)c2)c1O | 2 | 8 | 2 | -16 | -1 | -18 | . | . | . | . | .
c1ccc(Cn2c(-c3ccco3)nc3nc4ccccc4nc32)cc1 | i | 52* | -1 | 89* | 75* | -6 | 22 | 82* | 96* | 82* | 8
